This passage reports Potency results from PubChem BioAssay (NCATS).

Records with an inconclusive call do not appear. Entries that show only a call come without a potency. Active and inactive are the calls of the source. The call rests on the fitted dose curve.

Atrial natriuretic peptide receptor 1 (Homo sapiens), sequence (P16066 whole entry, looked up, the tested form may be a part): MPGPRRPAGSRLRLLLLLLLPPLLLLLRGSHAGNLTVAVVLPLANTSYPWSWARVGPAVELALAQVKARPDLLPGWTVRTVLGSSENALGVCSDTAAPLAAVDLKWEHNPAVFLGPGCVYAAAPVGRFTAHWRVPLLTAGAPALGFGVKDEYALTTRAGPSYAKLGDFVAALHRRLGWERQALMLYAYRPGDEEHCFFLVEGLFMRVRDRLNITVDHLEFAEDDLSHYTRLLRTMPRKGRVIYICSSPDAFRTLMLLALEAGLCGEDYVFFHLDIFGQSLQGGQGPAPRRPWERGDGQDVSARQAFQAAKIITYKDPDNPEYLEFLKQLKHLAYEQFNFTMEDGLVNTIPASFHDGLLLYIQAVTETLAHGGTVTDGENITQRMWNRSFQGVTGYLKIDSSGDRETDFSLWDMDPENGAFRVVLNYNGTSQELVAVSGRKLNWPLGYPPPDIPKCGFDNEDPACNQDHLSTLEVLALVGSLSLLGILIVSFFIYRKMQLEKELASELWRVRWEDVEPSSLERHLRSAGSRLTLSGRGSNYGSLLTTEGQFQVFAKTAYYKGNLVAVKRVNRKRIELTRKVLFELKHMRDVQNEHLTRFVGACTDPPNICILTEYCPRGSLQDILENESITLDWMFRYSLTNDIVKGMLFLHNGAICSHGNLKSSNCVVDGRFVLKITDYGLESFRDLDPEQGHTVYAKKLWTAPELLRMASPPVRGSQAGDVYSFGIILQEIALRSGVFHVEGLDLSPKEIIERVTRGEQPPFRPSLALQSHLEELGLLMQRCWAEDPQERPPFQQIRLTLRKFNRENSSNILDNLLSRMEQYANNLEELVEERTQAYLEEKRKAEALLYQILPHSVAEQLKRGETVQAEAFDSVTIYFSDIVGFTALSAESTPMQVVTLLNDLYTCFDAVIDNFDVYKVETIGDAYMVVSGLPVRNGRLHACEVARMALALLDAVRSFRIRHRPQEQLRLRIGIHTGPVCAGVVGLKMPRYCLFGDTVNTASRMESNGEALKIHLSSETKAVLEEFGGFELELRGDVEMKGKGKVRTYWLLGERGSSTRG

The target of this experiment is Atrial natriuretic peptide receptor 1 (Homo sapiens) (UniProt P16066). Briefly: Natriuretic polypeptide receptor (hNpr1) antagonism - Pilot CMLD screen (AID 1347052). Particulars: HEK293 hNpr1 GloSensor cGMP luminescence, ANP-stimulated; series mostly up to 9.22 µM. How it is done:
In order to identify small molecular compounds that inhibit the hNpr1 receptor we developed a high-throughput assay to measure inhibition of the guanylate cyclase activity of the receptor. cGMP production was measured using a circular permutated Firefly luciferase (FLuc) enzyme functionally linked to the cGMP binding domain of human phosphodiesterase 5 (GloSensor technology pGS-40F, (Fan, F. et al. 2008). The cGMP-sensor was expressed in human embryonic kidney 293 (HEK-293) cells and FLuc activity was measured after stimulation with hNrp agonist peptide. hNrp agonists activates the receptor's associated guanylyl cyclase (GC) domain producing cGMP which then binds to the GloSensor resulting in FLuc activation, the enzymatic activity of which can be measured as bioluminescence with addition of luciferin substrate.
This assay was initially piloted by testing with a small library of specialty compounds.
PROTOCOL TABLES (as described by Inglese J, Shamu CE and Guy RK. 2007)
SEQUENCE No. (e.g., 1, 2, 3, etc.); […] (e.g., Cells, Incubation, Reagent, etc.); VALUE and DESCRIPTION.
1. Cells. Seed 1500 HEK293 cGMP-sensor cells expressing hNpr1 per well in 4uL into Greiner 1536-well white/solid bottom high base, tissue culture-treated plates.
2. Incubation. Incubate plated cells at 37C in 5% CO2, 95% RH overnight.
3. Reagent. Add 1uL per well GloSensor reagent from Promega (2% final concentration) or CO2 independent media vehicle control to respective columns of Greiner 1536-well plates.
4. Incubation. Incubate plated cells at room temperature for 2 h, protect from light.
5. Compounds. Library compounds and A-71915 control added at 23 nL per well, transferred by Pin Tool.
6. Incubation. Incubate plated cells for 30 min. at room temperature, protect from light.
7. Detector. GloSensor baseline pre-read luminescence measured using CCD-based camera (Viewlux).
8. Compound. Add 1uL of hNppA peptide to 0.1 nM final concentration to stimulate hNpr1 or CO2 independent media as vehicle control.
9. Incubation. Incubate treated cells at room temperature for 20 min., protect from light.
10. Detector. GloSensor post-hNppA luminescence measured using CCD-based camera (Viewlux).
NOTES (numbers refer to Sequence numbers above)
1. HEK293 cells expressing hNpr1 and GIP/pGS-40F grown to 85-95% confluence (48-72 h) in T175 culture flasks (CO2 independent media supplemented with 10% FBS, 1% Pen/Strep antibiotics and 1 ug/mL puromycin). Trypsinize and harvest cells from T175 culture flasks and filter through 40 um cell strainer. Cells counted with Invitrogen Countess (30,000,000 - 50,000,000 cells/flask). Cells diluted to a final concentration of 375 cells/uL in CO2 independent media and a Millipore multidrop used to dispense 1500 cells per well (4uL/well) into 13 1536-well Greiner White/Solid bottom, high base tissue-culture treated (TC) plates and one Aurora 1536-well Black/Clear bottom, low base, TC plate (for visual inspection of cell health throughout the duration of the assay).
2. Cells incubated overnight at ambient temperature, 24 h. at 37C in 95% RH incubator protected from light, covered with metal lid with gas-exchange holes.
3. Prepare GloSensor Reagent (Promega): Reconstitute GloSensor luciferase substrate by adding 8.2mL Hepes buffer to 250mg substrate, mix well, protect from light and stored at -80C. Prepare a fresh 12% GloSensor solution in CO2 independent supplemented plating media (see above). Mix well and store at ambient temperature, protected from light. 1uL 12% GloSensor Luciferase Reagent added (2% final concentration) to respective columns of 13 x 1536-well Greiner plate with BioRaptr, 1uL CO2 independent plating media added to respective columns as vehicle control with BioRaptr.
4. Cells incubated for 2 h. at ambient temperature, protected from light with metal lid with gas-exchange holes.
5. A-71915 stock solution prepared (10 mM in DMSO). […]
Consider `COC(=O)C1=C(C)N(CC2CC2)C(=NCCc2cccnc2)NC1c1ccccc1` (stereo not given), for which the Potency result is “inactive”.

In the case of `CCN1C(=O)[C@H]2[C@H]3C(=CC[C@@H]2C1=O)C1(OCCCO1)[C@@H]1O[C@H]1[C@H]3O`, the Potency entry was “inactive”.

Take `COC(=O)N[C@H](CC(C)=O)c1ccccc1`: the Potency entry was “inactive”.

`COC1=C[C@H](C(=O)N[C@H]2CCCC[C@H]2NC(C)=O)[C@@]2(C)Cc3ccccc3[C@@H]2CC1=O`: the Potency entry was “inactive”. As to `Cc1cc2c(c(=O)n1-c1ccccc1)[C@H]1O[C@](c3ccsc3)(Cc3ccccc31)O2`, the Potency result is “inactive”. The entry for `CON(C)C(=O)c1nnc2c3ccccc3n(S(=O)(=O)c3ccc(C)cc3)c2n1` is “inactive”; for `COc1ccc(-c2nc(-c3ccccc3)c(NC(C)(C)C)o2)cc1` it is “inactive”; for `COC[C@@H](O)[C@H]1OCc2cccc(OC)c2[C@H]1C=Cc1ccccc1` it is “inactive”. In the case of `Cc1ccc(C#C[C@@H]2C=C[C@H](Oc3ccc4c(c3)OCO4)[C@@H](CO)O2)c(C)c1`, the Potency result is “inactive”.

With `CC(C)CON=C1C[C@@H](O)[C@@H](O)[C@@H]2[C@H]3C(=O)N(C[C@@H]4CCCO4)C(=O)[C@@H]3CC[C@H]12`, the Potency entry is “inactive”. Under `COC(=O)[C@H]1O[C@@H](c2c(OC)c(OC)c(C)c(OC)c2OC)[C@H](C)[C@@H](O)[C@@H]1C` stands “inactive”; under `COC(=O)C1=C(C)N(Cc2ccccc2)C(=NCC(C)C)NC1c1ccc(Br)cc1` (stereo not given), “inactive”; under `CCCC[C@]12Cc3c(ccc4ccccc34)[C@H](O1)c1c(cc(C)oc1=O)O2`, “inactive”. For `COc1cccc(CO[C@H]2C=C[C@@H](c3ccccc3)O[C@H]2CO)c1`, the Potency entry is “inactive”. Consider `COC(=O)C1=C(C(=O)OC)[C@@H]2N(Cc3ccccc3)c3ccccc3[C@@]23C[C@@H](C(=O)OC)N(C(=O)c2cc(C)oc2C)C3=N1`, for which the Potency entry was “inactive”.

Regarding `CC(=CC[Si](C)(C)C)CCC=O`, the Potency result is “inactive”. Under `COC(=O)C1=C(C)N(Cc2ccccc2)C(=O)NC1c1cccc(F)c1` (stereo not given) stands “inactive”; under `COC(=O)C1=C(C)N(Cc2ccccc2)C(=NCc2ccccc2)NC1c1ccccc1` (stereo not given), “inactive”. On to `CCOC(=O)CN1C(=O)[C@]2(O[C@H](C)CC3=CCCC32)c2c(Br)cccc21` (stereo not given in full), for which the Potency entry is “inactive”. `COC(=O)C[C@H]1c2ccccc2[C@@H]2C(=C[C@@H](C)[C@H]3C(=O)N(O)C(=O)[C@H]32)N1C(=O)OC`: the Potency result was “inactive”. Under `COCC=CC1=CC2=CC(=O)C(C)(OC(=O)c3cnc4ccccc4n3)C(=O)C2=CN1Cc1ccc(OC)cc1` (stereo not given) stands “inactive”; under `FC(F)(F)c1ccc(-c2nc(-c3ccccc3)oc2NCc2ccccc2)cc1`, “inactive”; under `COc1ccc2c(c1)O[C@@H](c1ccc3c(c1)OCO3)[C@H](OC(=O)Nc1ccc(C)c(Br)c1)C2=O`, “inactive”. Under `CCCCC1=CC2=C(c3ccco3)C(=O)C(C)(OC(=O)c3ccc(OC)cc3)C(=O)C2=CN1Cc1ccco1` (stereo not given) stands “inactive”; under `CC1(OC(=O)CCc2ccccc2)C(=O)C=C2C=C(c3ccc(C#N)cc3)N(C(CO)CO)C=C2C1=O` (stereo not given), “inactive”; under `CC1(OC(=O)C2CCCC2)C(=O)C=C2C=C(c3ccsc3)N(C3CC3)C=C2C1=O` (stereo not given), “inactive”. The entry for `C=C(C(C)=O)C(O)c1ccco1` (stereo not given) is “inactive”; for `COC1(C#C[C@@H]2C=C[C@H](OC(C)=O)[C@@H](COC(C)=O)O2)CCCCC1` it is “inactive”; for `COc1ccc([C@]23Cc4ccccc4[C@H](O2)C2=C(CCCC2=O)O3)cc1` it is “inactive”.

For `C[C@@H]1C=CCCO[C@]12C(=O)N(Cc1ccccc1C(F)(F)F)c1cccc(Br)c12`, the Potency entry was “inactive”. As to `COC(=O)C1=C(C)N(Cc2ccccc2)C(=NCCc2ccc(O)cc2)NC1c1ccc(Br)cc1` (stereo not given), the Potency result was “inactive”. Under `CC(CCN1CCCc2nc(C)c(C)cc21)=NO[C@H](C)CN1CCCc2nc(C)c(C)cc21` stands “inactive”. The entry for `COC(=O)C[C@H]1c2ccccc2C2=C(C[C@@H](C)[C@H]3C(=O)NC(=O)[C@@H]23)N1C(=O)OC` is “inactive”. The entry for `COCCN1C(=O)C2=C(C1=O)C1N(C)c3ccccc3[C@@]13C[C@@H](CO)N=C3N2` (stereo not given in full) is “inactive”; for `C=CCOC(=O)NC(c1ccc(F)c(F)c1)S(=O)(=O)c1ccc(Cl)cc1` (stereo not given) it is “inactive”; for `COCCN1C(=O)NC(c2cccc(F)c2)C(C(=O)OC)=C1C` (stereo not given) it is “inactive”. As for `C#CCCCON=C1C[C@@H](O)[C@H](O)[C@H]2[C@@H]3C(=O)N(Cc4ccc5c(c4)OCO5)C(=O)[C@@H]3CC[C@@H]12`, the Potency entry was “inactive”. Regarding `CC(CCN1CCc2nc(-c3ccccc3)c(-c3ccccc3)cc2C1)=NOC[C@@H](O)[C@H]1O[C@@H]2OC(C)(C)O[C@H]2[C@@H]1O`, the Potency entry is “inactive”. `COC(=O)C1=C(C)N(Cc2ccccc2)C(=NCc2cc(OC)c(OC)c(OC)c2)NC1CCc1ccccc1` (stereo not given): the Potency result was “inactive”. For the molecule `O=C1CCC=C1C(O)c1ccccc1` (stereo not given), the Potency entry was “inactive”.
